Here are results for 29 compounds from PubChem BioAssay (Tox21).

Inconclusive results are not listed. Calls of active or inactive are those of the source. The call rests on the fitted dose curve; in most records, active means well fitted inhibition curve with a large enough effect in the repeat runs; inconclusive means weak or mixed curves; inactive means no such curve, though single readings can be large or run the other way.
On the % scale 0 is the no-effect control and ±100 the full control effect; potency means the concentration at half of the fitted maximal effect.

Sequence of Cytochrome P450 2C19 (Homo sapiens) (P33261 whole entry, looked up): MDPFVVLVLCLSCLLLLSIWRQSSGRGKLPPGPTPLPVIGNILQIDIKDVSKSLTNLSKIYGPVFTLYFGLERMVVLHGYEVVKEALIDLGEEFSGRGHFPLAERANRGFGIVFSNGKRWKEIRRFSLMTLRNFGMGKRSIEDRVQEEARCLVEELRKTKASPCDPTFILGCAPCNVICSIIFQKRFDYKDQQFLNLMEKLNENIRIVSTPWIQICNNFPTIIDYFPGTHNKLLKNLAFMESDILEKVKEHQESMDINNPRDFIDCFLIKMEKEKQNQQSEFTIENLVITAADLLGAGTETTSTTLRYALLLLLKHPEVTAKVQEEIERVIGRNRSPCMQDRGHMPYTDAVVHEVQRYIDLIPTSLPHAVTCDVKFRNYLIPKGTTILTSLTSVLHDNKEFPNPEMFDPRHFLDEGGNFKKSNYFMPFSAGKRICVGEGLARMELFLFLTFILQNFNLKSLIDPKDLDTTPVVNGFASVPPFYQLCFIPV

This assay concerns the target Cytochrome P450 2C19 (Homo sapiens) (UniProt P33261). Put plainly: Cytochrome P450 Family 2 Subfamily C Member 19 (CYP2C19) small molecule antagonists: luciferase reporter qHTS assay (AID 1671197). Further: nearly all actives have a fitted effect of over 65% in size. The settings on record: P450-Glo CYP2C19 enzyme, luciferin luminescence, 1 h; series mostly up to 115 µM; activity change, negative = inhibition: at the top concentration. The gist of the method:
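Inhibition of CYP2C19 was scored from loss of luminescence in a P450-Glo proluciferin substrate assay, NADPH-started and run 1 h at 37C, with ketoconazole as positive control.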
For `CC(C)(c1ccc(O)c(-c2ccccc2)c1)c1ccc(O)c(-c2ccccc2)c1`, the Potency was 17.8 µM (active).

For `Fc1ccc(Oc2ccnc3cc(Cl)cc(Cl)c23)cc1`, the Potency is 20 µM (active).

Turning to `N#CCCC(Br)(C#N)CBr` (centres undefined), the Potency is 11.2 µM (active).

Consider `COc1cc(C=O)cc2c1[C@H](COC(N)=O)[C@]1(OC(C)=O)ON2C[C@H]2[C@@H]1N2C(C)=O`, for which the “activity change, negative = inhibition” value was 10.9% (inactive).

In the case of `c1cc[c]([Sb]([c]2ccccc2)[c]2ccccc2)cc1`, the Potency was 17.8 µM (active).

As for `C[C@]12CC[C@@H]3c4ccc(OC(=O)N(CCCl)CCCl)cc4CC[C@H]3[C@@H]1CC[C@@H]2O`, the “activity change, negative = inhibition” value was 8.39% [at 52.9 µM] (inactive).

`CCCCCCCCCCCCCCCC[n+]1ccccc1`: the “activity change, negative = inhibition” value was -3.05% [at 52.9 µM] (inactive).

Consider `O=[N+]([O-])c1cc(Cl)ccc1Cl`, for which the “activity change, negative = inhibition” value is -6.15% (inactive).

Turning to `ClCc1ccccc1CCl`, the “activity change, negative = inhibition” value was 7.94% (inactive).

In the case of `NC(=O)CCl`, the “activity change, negative = inhibition” value was -28.5% (inactive).

Take `CC1(c2ccc(Oc3ccccc3)cc2)OC(=O)N(Nc2ccccc2)C1=O` (centres undefined): the Potency was 12.7 µM (active).

In the case of `COC(=O)N(C(=O)N1COC2(C(=O)OC)Cc3cc(Cl)ccc3C2=N1)c1ccc(OC(F)(F)F)cc1` (centres undefined), the Potency is 0.195 µM (active).

As to `Cc1c(Cl)c(=O)oc2cc(OP(=O)(OCCCl)OCCCl)ccc12`, the Potency was 2.19 µM (active).

Take `O=C1NCN(c2ccccc2)C12CCN(CC1COc3ccccc3O1)CC2` (centres undefined): the Potency is 4.36 µM (active).

With `C[C@H]1O[C@@H](O[C@H]2[C@@H](O)C[C@H](O[C@H]3[C@@H](O)C[C@H](O[C@H]4CC[C@@]5(C)[C@H](CC[C@@H]6[C@@H]5CC[C@]5(C)[C@@H](C7=CC(=O)OC7)CC[C@]65O)C4)O[C@@H]3C)O[C@@H]2C)C[C@H](O)[C@@H]1O`, the “activity change, negative = inhibition” value is 5.1% [at 52.9 µM] (inactive).

On to `CCC(C)c1cc(C(C)(C)C)cc(-n2nc3ccccc3n2)c1O` (centres undefined), for which the “activity change, negative = inhibition” value was -16.3% [at 52.9 µM] (inactive).

For the compound `Oc1ccc(C(=C(Cl)Cl)c2ccc(O)cc2)cc1`, the Potency was 12.6 µM (active).

Take `CC(C)OC(=S)S`: the “activity change, negative = inhibition” value was -14.7% (inactive).

`CCCCN(CCCC)C(=S)[S-].CCCCN(CCCC)C(=S)[S-].[Zn+2]`: the Potency is 79.6 µM (active).

As for `Oc1ccc(C2(c3ccc(O)cc3)c3ccccc3-c3ccccc32)cc1`, the Potency is 25.2 µM (active).

Turning to `O=C(Nc1ccc2[nH]ccc2c1)c1cc2cc(F)ccc2n1Cc1cccc(F)c1`, the Potency was 6.33 µM (active).

As for `CCc1ccccc1C`, the “activity change, negative = inhibition” value is -17.8% (inactive).

Turning to `COc1ccc(OC)c(CC(C)N)c1` (centres undefined), the “activity change, negative = inhibition” value was 12.9% (inactive).

Take `CC(Cl)CN(C)C` (centres undefined): the “activity change, negative = inhibition” value was 5.46% (inactive).

On to `CCCCCCCCCCCCCC[P+](CCCCCC)(CCCCCC)CCCCCC` (tested in a mixture with another compound), for which the Potency was 20 µM (active).

As for `CCCCCCCCCCCCCCCCCCn1cc[n+](C)c1`, the Potency was 79.2 µM (active).

Turning to `c1ccc2cc3c(cc2c1)-c1cccc2cccc-3c12`, the “activity change, negative = inhibition” value is 23.4% (inactive).

For the compound `CN(C)S(=O)(=O)N(SC(F)(Cl)Cl)c1ccccc1`, the Potency is 11.2 µM (active).

On to `C=CC(=O)OCC(COC(=O)C=C)(COC(=O)C=C)COC(=O)C=C`, for which the Potency is 17.8 µM (active).
